Measured values: the supplement of paper PMC11865577
Where a name gives a salt, the structure may show the parent alone.

System: SARS-CoV-2 low-rank motif (SARS-low)
Assay: normalised indicator fluorescence (fraction of RNA + indicator signal without compound); higher = less displacement of indicator (weaker competition)
Conditions: compound concentration: 5 uM, 30 min
Procedure, shortened: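 Indicator fluorescence, corrected by subtracting the buffer-plus-indicator blank and normalized to the RNA-plus-indicator signal without compound, is given as the mean of two independent experiments. The buffer was 20 mM phosphate pH 7.0, 20 mM NaCl and 80 mM KCl, with TO-PRO-1 or TO-PRO-3 and RNA in 96-well plates. Plates were read 30 min after compound addition (about 5 uM final) on an Infinite 200 PRO, exciting at 485 or 620 nm.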

[1] = indicator: TO-PRO-1 0.1 uM, RNA concentration: 0.1 uM
[2] = indicator: TO-PRO-3 0.5 uM, RNA concentration: 0.5 uM

OC[C@H]1O[C@@H](Oc2ccc(O)cc2)[C@H](O)[C@@H](O)[C@@H]1O [Arbutin]
normalised indicator fluorescence [1]: 1.1 | normalised indicator fluorescence [2]: 1.25

Cc1c(C)c2c(c(C)c1O)CC[C@@](C)(CCC[C@H](C)CCC[C@H](C)CCCC(C)C)O2 [Vitamin E]
normalised indicator fluorescence [1]: 1.07 | normalised indicator fluorescence [2]: 1.16

C1CCN2C[C@@H]3C[C@@H](CN4CCCC[C@@H]34)[C@H]2C1 [(-)-Sparteine sulfate pentahydrate]
normalised indicator fluorescence [1]: 1.05 | normalised indicator fluorescence [2]: 0.993

CC(C)N(CCCCOCC(=O)NS(C)(=O)=O)c1cnc(-c2ccccc2)c(-c2ccccc2)n1 [Selexipag]
normalised indicator fluorescence [1]: 1.21 | normalised indicator fluorescence [2]: 1.13

NC(=O)N/N=C/c1ccc([N+](=O)[O-])o1 [Furacilin]
normalised indicator fluorescence [1]: 1.11 | normalised indicator fluorescence [2]: 1.05

CO[C@H]1/C=C/O[C@@]2(C)Oc3c(C)c(O)c4c(c3C2=O)C2=NC3(CCN(CC(C)C)CC3)NC2=C(NC(=O)/C(C)=C\C=C\[C@H](C)[C@H](O)[C@@H](C)[C@@H](O)[C@@H](C)[C@H](OC(C)=O)[C@@H]1C)C4=O [Rifabutin]
normalised indicator fluorescence [1]: 1.1 | normalised indicator fluorescence [2]: 1.16

COC(=O)C1=CC[C@@]23CC[C@@H]([C@@](C)(/C=C/C=C(\C)C(=O)O)OC2=O)[C@@]3(OC(C)=O)CC1 [Pseudolaric Acid B]
normalised indicator fluorescence [1]: 0.981 | normalised indicator fluorescence [2]: 1.27

O=C(COc1ccc(Cl)cc1)NC1CCC(NC(=O)COc2ccc(Cl)cc2)CC1 (stereo not given)
normalised indicator fluorescence [1]: 1.05 | normalised indicator fluorescence [2]: 0.94

O=c1ccc2ccc(O)cc2o1 [7-Hydroxycoumarin]
normalised indicator fluorescence [1]: 1.25 | normalised indicator fluorescence [2]: 1.16

O=C(Nc1nc2ccc(NC(=O)C34CC5CC(CC(C5)C3)C4)cc2s1)c1ccccc1
normalised indicator fluorescence [1]: 1.49 | normalised indicator fluorescence [2]: 1.12
